The record followed here is PubChem BioAssay (EPA / NIEHS).

“And” between values parts separate entries of the source, which are not always exact repeats. Equal values may be shown once. The source holds several records for some structures; these can differ, active in one and inactive in another. The source made the active and inactive calls. The calls were made as follows: active = hit-call score of the fitted dose curve at least 0.9, where 1 is the maximum; inactive = score below 0.9.

The nature of assay [1]: BSK_hDFCGF_SRB: Viability Assessment in the BioMAP Diversity Plus: hDFCGF Assay (AID 2283061).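 Also: cells exposed to compound for 24 h before the read.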 The following applies: primary human foreskin fibroblasts. The method in brief:
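Primary human foreskin fibroblasts; 24 h post-dose; fixed 10% TCA, stained 0.1% SRB, A560 read; total protein as overt cytotoxicity measure; curves fit bidirectionally vs DMSO control.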

Read-out in assay [2]: Matrix Metallopeptidase 1 (MMP1), MMP1 (gene 4312)
Nature of the assay: BSK_hDFCGF_MMP1: BioMAP Diversity Plus: hDFCGF Assay for Matrix Metallopeptidase 1 (MMP1) Biomarker Activity (AID 2283064). The note with it: primary human foreskin fibroblasts; actives raise or lower the signal. The method, boiled down:
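hDFCGF primary fibroblasts (human foreskin); chemical added; 24 h; MMP1 by ELISA; bidirectional fit vs DMSO.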

Read-out in assay [3]: Vascular cell adhesion molecule 1 (VCAM1), VCAM1 (gene 7412)
Nature of the assay: BSK_hDFCGF_VCAM1: BioMAP Diversity Plus: hDFCGF Assay for Vascular cell adhesion molecule 1 (VCAM1) Biomarker Activity (AID 2283065).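 As to AC50: VCAM-1 protein level quantified by ELISA after 24 h chemical exposure.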 The note with it: primary human foreskin fibroblasts; actives raise or lower the signal. The method, boiled down:
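ELISA read-out of VCAM-1 on human skin fibroblasts, 24 h post-dose; gain or loss of signal fitted bidirectionally against DMSO baseline.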

Read-out in assay [4]: Plasminogen activator inhibitor-1 (PAI1), SERPINE1 (gene 5054)
The experiment in a line: BSK_hDFCGF_PAI1: BioMAP Diversity Plus: hDFCGF Assay for Plasminogen activator inhibitor-1 (PAI1) Biomarker Activity (AID 2283066). The following applies: primary human foreskin fibroblasts; actives raise or lower the signal. The method, boiled down:
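Primary dermal fibroblasts (human foreskin), hDFCGF system; compound 24 h; PAI-1 by ELISA; bidirectional fit vs DMSO control.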

Read-out in assay [5]: Intercellular Adhesion Molecule 1 (ICAM1), ICAM1 (gene 3383)
Nature of the assay: BSK_KF3CT_ICAM1: BioMAP Diversity Plus: KF3CT Assay for Intercellular Adhesion Molecule 1 (ICAM1) Biomarker Activity (AID 2283067). The note with it: primary human keratinocytes with fibroblasts; actives raise or lower the signal. The method in brief: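 ELISA readout of ICAM-1; KF3CT human skin co-culture (keratinocytes + foreskin fibroblasts), 24 h post-dose; gain/loss fit vs DMSO baseline.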

A short description of assay [6]: BSK_KF3CT_SRB: Viability Assessment in the BioMAP Diversity Plus: KF3CT Assay (AID 2283069).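 Also: total protein by sulforhodamine B staining as a cytotoxicity measure; read 24 h after compound addition.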 The following applies: primary human keratinocytes with fibroblasts. The method, boiled down: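 Keratinocytes co-cultured with foreskin fibroblasts (human primary); chemical added, 24 h; fix 10% TCA, stain 0.1% SRB, A560. Bidirectional fit vs DMSO.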
Read-out in assay [7]: Interleukin-1 alpha (IL1a), IL1A (gene 3552)
The experiment in a line: BSK_KF3CT_IL1a: BioMAP Diversity Plus: KF3CT Assay for Interleukin-1 alpha (IL1a) Biomarker Activity (AID 2283070). The note with it: primary human keratinocytes with fibroblasts; actives raise or lower the signal. The method in brief:
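Chemicals were dosed onto co-cultured human keratinocytes and foreskin fibroblasts, IL-1a was quantified by ELISA at 24 h, and activity was fitted in both directions relative to DMSO controls.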

Read-out in assay [8]: Monokine induced gamma interferon (MIG), CXCL9 (gene 4283)
Nature of the assay: BSK_hDFCGF_MIG: BioMAP Diversity Plus: hDFCGF Assay for Monokine induced gamma interferon (MIG) Biomarker Activity (AID 2283063). The note with it: primary human foreskin fibroblasts; actives raise or lower the signal. The method, boiled down:
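Fibroblasts (human foreskin, primary) dosed, 24 h, MIG by ELISA; fit bidirectional vs DMSO.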

Read-out in assay [9]: Interferon-gamma inducible Protein 10 (IP10), CXCL10 (gene 3627)
The experiment in a line: BSK_KF3CT_IP10: BioMAP Diversity Plus: KF3CT Assay for Interferon-gamma inducible Protein 10 (IP10) Biomarker Activity (AID 2283068). The note with it: primary human keratinocytes with fibroblasts; actives raise or lower the signal. The method, boiled down:
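In a primary skin co-culture of keratinocytes and fibroblasts, IP-10 is quantified by ELISA at 24 h after dosing. SRB staining of parallel wells monitors overt toxicity. Curves are fitted both directions against DMSO.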

Read-out in assay [10]: TIMP metallopeptidase inhibitor 1 (TIMP1), TIMP1 (gene 7076)
Nature of the assay: BSK_hDFCGF_TIMP1: BioMAP Diversity Plus: hDFCGF Assay for TIMP metallopeptidase inhibitor 1 (TIMP1) Biomarker Activity (AID 2283062). The following applies: primary human foreskin fibroblasts; actives raise or lower the signal. The method, boiled down:
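ELISA readout of TIMP-1 from human dermal foreskin fibroblast cultures 24 h post-dosing. Curves were fitted in both directions against DMSO baseline, with SRB total-protein staining in parallel cultures as a cytotoxicity check.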

`CCOC(=O)CCCCCCCCC(=O)OCC`: the outcome in assay [1], in assay [2], in assay [3], in [4], in [5] and in assay [6] was inactive. Besides, the result in assay [7] was inactive.

Consider `CCCCOCCOCCO`, for which the result in assay [1], in assay [2], in [3], in [4], in assay [5] and in [6] was inactive. Moreover, the outcome in assay [7] was inactive.

Turning to `O=S(=O)(O)C(F)(F)C(F)(F)OC(F)(F)C(F)(F)F`, the result in [1], in [2], in [3], in assay [4], in assay [5] and in assay [6] was inactive. The result in assay [7] was inactive.

The AC50 is the concentration giving half of the maximal activity seen. Regarding `CCCCCCCC1CCCC1=O` (stereo not given), the outcome in [1], in assay [3], in assay [4] and in assay [7] was inactive. The figures for the AC50 in assay [5] and in assay [6] were 30.6 µM (active) and 35.1 µM (active), respectively.

Consider `C=C(C)C(N)=O`, for which the outcome in assay [1], in assay [8], in [3], in assay [4], in assay [5] and in assay [9] was inactive. For the same compound, the outcome in [6] and in assay [7] was inactive.

Take `c1ccc(OCCOc2ccccc2)cc1`: the values for the AC50 in [1] and in assay [7] were 0.15 µM (active) and 2.45 µM (active), respectively. Besides, the result in [1], in assay [3], in assay [4], in assay [5], in [6] and in [7] was inactive.

In the case of `OCC(F)(OC(F)(F)C(F)(OC(F)(F)C(F)(F)C(F)(F)F)C(F)(F)F)C(F)(F)F` (stereo not given), the AC50 in assay [1] was 6.02 µM (active) and 5.36 µM (active); in assay [3] it was 2.25 µM (active) and 2.1 µM (active); in [4] it was 6.18 µM (active); in assay [5] it was 4.83 µM (active) and 3.33 µM (active); in [6], 5.66 µM (active) and 4.19 µM (active). Further, the outcome in assay [4] and in [7] was inactive.

For the compound `CC=CC(=O)C1=C(C)C=CCC1(C)C`, the result in assay [1], in [8], in [3], in assay [5], in assay [6] and in assay [7] was inactive. Further, in [4], the AC50 was 0.016 µM (active).

With `O=S1(=O)CC(Cl)(Cl)C(Cl)(Cl)C1`, the AC50 in [1] was 0.845 µM (active); in [8] it was 0.794 µM (active); in [3], 613 nM (active); in assay [4], 0.865 µM (active); in assay [5], 1.4 µM (active); in [9] it was 2.65 µM (active). Moreover, the concentration at half-maximal activity (AC50) in assay [6] is 1.36 µM (active); in [7] it was 1.52 µM (active).

Take `O=C(c1ccc(OCCN2CCCCC2)cc1)c1c(-c2ccc(O)cc2)sc2cc(O)ccc12`: the AC50 in assay [1] was 24.4 µM (active); in [3], 31400 nM (active); in assay [4], 15.6 µM (active); in [5] it was 38 µM (active); in [6], 29.2 µM (active); in assay [7], 21.8 µM (active).

With `CC(=O)OC(C)(C)C1CC=C(C)CC1` (stereo not given), the results for the AC50 in [1] and in [4] were 36.7 µM (active) and 23.6 µM (active), respectively. Moreover, the outcome in assay [3], in assay [5], in [6] and in assay [7] was inactive.

Take `O=C(O)C(F)(F)OC(F)(F)C(F)(F)OC(F)(F)C(F)(F)C(F)(F)C(F)(F)F`: the AC50 in assay [1] is 10.4 µM (active); in [3] it was 5.95 µM (active) and 13.8 µM (active). In addition, the result in assay [1], in [10], in assay [4], in [5], in assay [6] and in assay [7] was inactive.

Consider `CC(C)(CO)CO`, for which, in assay [1], the AC50 was 4.62 µM (active). Also, the result in assay [1], in [3], in assay [4], in [5], in assay [6] and in assay [7] was inactive.

Consider `C=C(F)C(=O)OC(C(F)(F)F)C(F)(F)F`, for which, in [1], the AC50 is 38.2 µM (active). In addition, the result in assay [1], in assay [3], in [4], in [5], in assay [6] and in assay [7] was inactive.

For `CC(=O)OCC=C(C)CCC=C(C)CCC=C(C)C`, the outcome in [1], in assay [3], in [5], in assay [6] and in [7] was inactive. In addition, the values for the AC50 in [10] and in [4] were 26.3 µM (active) and 25.8 µM (active), respectively.

Turning to `c1ccc2c(c1)-c1ccc3ccc4cccc5cc-2c1c3c45`, the outcome in [1], in [3], in [4], in assay [5], in assay [6] and in [7] was inactive.

Consider `NC(=O)c1c(Cl)cccc1Cl`, for which the result in assay [1], in assay [3], in assay [4], in assay [5], in assay [9] and in assay [6] was inactive. For the same compound, the outcome in [7] was inactive.

On to `CC(C)Cc1ccc(C(C)C(=O)O)cc1` (stereo not given), for which the outcome in [1], in assay [10], in assay [3], in [4], in [5] and in assay [6] was inactive. For the same compound, the result in [7] was inactive.

As for `OCCN1CCOCC1`, the outcome in assay [1], in assay [2], in [3], in assay [4], in assay [5] and in assay [6] was inactive. The result in assay [7] was inactive.

`CC/C(=C(\c1ccccc1)c1ccc(OCCN(C)C)cc1)c1ccccc1`: the AC50 in assay [1] was 6.75 µM (active) and 6.55 µM (active); in assay [3], 9.88 µM (active) and 9.9 µM (active); in [4], 7.69 µM (active) and 7.18 µM (active); in [5], 9.03 µM (active) and 8.65 µM (active); in [9] it was 10.1 µM (active) and 7.37 µM (active); in [6], 6.49 µM (active) and 9.44 µM (active). Also, the AC50 in assay [7] is 8.27 µM (active) and 11.2 µM (active).
